Compounds without any hit were thinned out: in the full panel of roughly 83,000, 20% have a hit.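 Activity criterion: percent growth below 10, measured after cells in 96-well plates were exposed to a single compound concentration for 48 hours.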 The source made the active and inactive calls.
How the values were obtained:
Experiment in all cases: NCI-60 one-dose screen, 48 h (100 = growth as untreated, 0 = no growth, -100 = all killed)
Conditions in all cases: 10 µM unless noted
[1] = tested on: SN12C renal
[2] = tested on: UO-31 renal
[3] = tested on: TK-10 renal
[4] = tested on: ACHN renal
[5] = tested on: A498 renal
[6] = tested on: MOLT-4 leukemia
[7] = tested on: SR leukemia
[8] = tested on: OVCAR-8 ovarian
[9] = tested on: OVCAR-5 ovarian
[10] = tested on: SK-OV-3 ovarian
[11] = tested on: IGROV1 ovarian
[12] = tested on: OVCAR-3 ovarian
[13] = tested on: HS 578T breast
[14] = tested on: NCI/ADR-RES ovarian
[15] = tested on: T-47D breast
[16] = tested on: CAKI-1 renal
[17] = tested on: CCRF-CEM leukemia
[18] = tested on: RPMI-8226 leukemia
[19] = tested on: OVCAR-4 ovarian

Measured: growth

CCN(CC)c1ccc(C(O)C2=CC(=O)c3ccccc3C2=O)cc1 (stereo unspecified)
active: [1] -28.1% | [3] -31.4% | [4] -58.8% | [5] 6.3% | [6] 7.92% | [7] -5.59% | [8] -3.87% | [9] -23.8% | [11] -42.7% | [12] -77.2% | [13] -10.6% | [15] -60.6%
inactive: [2] 22.7% | [10] 73.1% | [14] 84.4%

CN(C(=O)c1ccccc1)N(C)C(=O)c1ccccc1
inactive: [1] 105% | [2] 93.2% | [3] 105% | [4] 106% | [5] 100% | [6] 88.6% | [7] 92.8% | [8] 103% | [10] 105% | [11] 95.2% | [12] 127% | [13] 109% | [14] 108% | [15] 94.5%

O=C(OCCBr)c1ccc(Cl)c([N+](=O)[O-])c1
active: [12] -21.3% | [13] -29.9% | [15] -57.2%
inactive: [1] 102% | [2] 88.9% | [3] 106% | [4] 104% | [5] 97.6% | [6] 83.7% | [7] 86.5% | [8] 102% | [9] 108% | [10] 79.4% | [11] 102% | [14] 113%

Cc1cc2c(C#N)n3c(c2cc1C)C(=O)C(c1ccccc1)Oc1ccccc1-3 (stereo unspecified)
inactive: [1] 27.8% | [2] 14.5% | [4] 32.6% | [16] 33.1% | [5] 41.2% | [17] 19.4% | [6] 69.2% | [18] 29.6% | [8] 23.6% | [9] 48.6% | [19] 22.4% | [10] 39.6% | [11] 48.8% | [12] 25.3% | [13] 46.2% | [14] 25.8% | [15] 15.2%
active: [7] 7.67%

COC(=O)c1ccc2c(c1)nc(-c1ccc(O)c(OC)c1)n2-c1cc(C(C)(C)C)[nH]n1
inactive: [1] 97.7% | [2] 50.9% | [3] 116% | [4] 108% | [5] 90.5% | [17] 93.1% | [6] 81.2% | [18] 72.8% | [8] 98.8% | [19] 111% | [10] 133% | [11] 101% | [12] 98.1% | [13] 98.2% | [14] 98.4% | [15] 92.3%

CC1(C)OC(=O)C(=Cc2ccccc2Br)C(=O)O1
inactive: [1] 96.6% | [2] 92.2% | [4] 102% | [5] 105% | [17] 98.2% | [6] 99.5% | [7] 79.7% | [18] 95.5% | [8] 99.4% | [9] 96.6% | [10] 111% | [11] 102% | [12] 106% | [13] 101% | [14] 106% | [15] 102%

CCOC(=O)c1c(NC(=O)C2CCCCC2C(=O)O)sc2c1CCCC2 (stereo unspecified)
inactive: [1] 104% | [2] 81.4% | [3] 113% | [16] 92.7% | [5] 109% | [17] 99.6% | [6] 105% | [18] 105% | [8] 96.7% | [9] 106% | [19] 100% | [10] 97.9% | [11] 105% | [12] 106% | [13] 103% | [14] 106% | [15] 103%

COc1ccc(/C=C(\C#N)c2ccccc2)cc1
inactive: [1] 86.6% | [2] 85.6% | [4] 97.3% | [16] 78.2% | [5] 79.4% | [17] 93.1% | [6] 96.1% | [7] 55.7% | [18] 84.7% | [8] 92% | [9] 92.1% | [10] 114% | [11] 87.9% | [12] 95.1% | [13] 85.7% | [14] 78% | [15] 88.6%

NNC(=O)NO
inactive: [1] 106% | [2] 69.8% | [3] 94% | [4] 105% | [5] 114% | [17] 95.8% | [6] 91.6% | [7] 95.8% | [18] 109% | [8] 102% | [9] 110% | [19] 101% | [10] 94.1% | [11] 108% | [12] 106% | [13] 96.6% | [14] 109% | [15] 98.9%

— PubChem BioAssay (NCI)
